Measurements: ChEMBL document CHEMBL4513216, “Probing the Open Global Health Chemical Diversity Library for Multistage-Active Starting Points for Next-Generation Antimalarials” (ACS Infect Dis, 2020)
Among all 69,000 compounds or so, about 8,600 (12%) showed an effect of 50% or more. This is one part of a sample in which strong results are shown more often than they occur.

These molecules were tested on Plasmodium berghei (assay: Screen against P. berghei liver stage (PbLuc), transformed with Luciferase, at 10uM). Settings: tested at 10 uM.
Assay type: functional, HepG2

Compound	INHIBITION
Cc1cc(C)c(S(N)(=O)=O)cc1C(=O)NCCN1CCCCC1	42.1%
CC(CCc1ncnn1Cc1cccc(Cl)c1)N1CCCC1 (configuration not stated)	49.3%
COc1ccccc1OC1(C(=O)O)CCN(c2nc(C)cnc2C)CC1	56.5%
CN(C)c1ccc(C(=O)N2CCN(CC(O)C(C)(C)C)CC2)nn1 (configuration not stated)	7.12%
N#Cc1ccc(CNCC2(c3ccccc3)CCOCC2)cc1	-32.8%
CCc1nnc(Nc2cccc(C3CCN(CCO)CC3)n2)s1	55.7%
CN(C)C(=O)Cn1c2c(ccc1=O)CC(NCc1ccoc1)CC2 (configuration not stated)	8.31%
Cn1cc(CN(CC2(O)CCNC2)C2CCCCC2)cn1 (configuration not stated)	38.5%
Cc1ccccc1OCCCC(=O)NCc1ccnc(O)c1	9.6%
COc1ccc(CN2C[C@H]3CCC[C@@H](CN(C)C4CC4)[C@H]3C2)cn1	-15.3%
Cc1noc([C@H]2C[C@H]3OCC[C@H]3N(Cc3cccs3)C2)n1	43.9%
CCC1c2ccccc2CCN1CCCS(C)(=O)=O (configuration not stated)	50.6%
CSCC(CCO)NC(=O)Nc1cc(F)ccc1C (configuration not stated)	50.4%
CC(C)CCC(=O)Nc1ccc2oc(=O)n(CCN(C)C)c2c1	-34.8%
CSCc1cc(F)ccc1CNC(=O)N1CCOCC1	13.1%
Cc1ccc(-c2nn(-c3cccc(F)c3)cc2CN(CCO)CCO)o1	27.4%
Cc1c(Cl)c(C(=O)NC(C)CN2CCOCC2)nn1C (configuration not stated)	54.9%
CCCS(=O)(=O)CCN1CCN(c2cc(F)ccc2F)CC1	25.2%
Cc1c(NC(=O)NC(C)CCO)cccc1OC1CCCC1 (configuration not stated)	-16.9%
NC(=O)COc1ccc(CNCc2c(F)cccc2F)cc1	31.1%
CC(C)c1noc(-c2cccc(OCC(N)=O)c2)n1	-110%
Cc1ccc(-c2cc(C(=O)O)sn2)cc1	-21.9%
CCc1nc(C)c(C(=O)NCCNc2ncccn2)s1	29.1%

Compound	INHIBITION
Cc1ccc(CN2C[C@@H](N(C)C)[C@H]3OCCC[C@H]32)o1	-37.9%
CCc1ccc(C(=O)N2CCC3(CCC(=O)N(CCN(C)C)C3)CC2)[nH]1	70.4%
CC(C)n1ccnc1CN1CCCN(C(=O)CC2CCCO2)CC1 (configuration not stated)	-32%
N#Cc1ccccc1CN1C[C@H]2CC[C@@H](C1)N(CC1CC1)C2=O	25.1%
COCCCN(C)[C@@H]1c2ccccc2C2(CCNCC2)[C@H]1O	11.05%
Cc1ccc(CN2CCN(c3ncccc3C(N)=O)CC2CCO)cc1 (configuration not stated)	36.5%
Cc1cccc(OC2CCN(Cc3ncc[nH]3)CC2)c1	53.2%
O=S(=O)(c1ccccc1)N1CCCN(CCCn2ccnc2)CC1	37%
c1ccc(Cc2noc(-c3ccc(NCC4CCCCO4)nc3)n2)cc1 (configuration not stated)	26%
CCOCCN1CCN(CCc2ccc3c(c2)CCO3)CC1	67.6%
Cc1noc(C)c1C(=O)NCC(c1ccsc1)N(C)C (configuration not stated)	-38.7%
CN1CCCN(C(=O)NCCNc2ncccn2)CC1	16.8%
O=C(NCc1ccc(Br)c(F)c1)Nc1cn[nH]c1	4.97%
O=C1O[C@@H]2CN(c3cnccn3)C[C@@H]2N1CCCc1ccc(F)cc1	9.4%
O=C(OCC1CCCN(C(=O)c2ccccc2)C1)c1cscn1 (configuration not stated)	10.6%
COC(=O)c1cccc(C2CNCCN2C)c1 (configuration not stated)	32.7%
COc1cccc(C(O)CN2CCN(c3cccc(C)c3)CC2)c1 (configuration not stated)	16%
Fc1cccc(CN2CCOCC3(CCN(C4CCOCC4)C3)C2)c1 (configuration not stated)	58.1%
CCc1ccc(C(C)NC(=O)CN(C)Cc2ccc(C)o2)cc1 (configuration not stated)	-27%
CCOc1cc(C(=O)N2CCN(C)CC2)cc2occc12	44.1%
COc1cccc(-c2nc(C)c(C(=O)N[C@H](CO)CC(C)C)s2)c1	-23.7%
Cc1ccccc1OCCN1CCn2c(C)nnc2C1	27.6%
COCCCSc1ccc(NC(=O)Nc2cn[nH]c2)cc1	41.2%

Compound	INHIBITION
Cc1nc(NC(=O)N(C)Cc2ccsc2)nn1C	25.9%
CN(C)Cc1cccc(-c2cccnc2C(=O)NCc2ccco2)c1	2.7%
O=S(=O)(CC1CCCN1S(=O)(=O)C1CC1)c1ccccc1 (configuration not stated)	7.77%
CC(=O)N1CCO[C@@H]2CN(C(=O)c3cc(C)oc3C)CC[C@@H]2C1	26.2%
CCOC(=O)C1(Cc2ccc(Cl)cc2)CCN(Cc2ncc[nH]2)CC1	82.1%
O=C(c1ccncc1)N1CCC2(CCCN(c3ncc(F)cn3)C2)C1 (configuration not stated)	40.3%
Cc1noc(C)c1CNC(=O)N1CCCC(C)CC1 (configuration not stated)	-30.6%
CCN(CC)Cc1ccc(C(=O)N2CCCC2Cn2cccn2)cc1 (configuration not stated)	56.85%
CCOc1ccc(N2CCCN=C2NC(=O)c2ccccc2C)cc1	-11.5%
COCC1CN(CCc2ccc(OC)c(OC)c2)Cc2c1cnn2C (configuration not stated)	53.9%
CN(Cc1nccn1C)C1CCCN(CCCc2ccccc2)C1 (configuration not stated)	43.7%
Cc1noc(C)c1CN1CCCC2(CCN(C(=O)N3CCOCC3)C2)C1 (configuration not stated)	26%
COC(=O)c1ccoc1CN(C)Cc1ccccc1	37.1%
O=C(c1ccccc1)N1CCC2(CC1)CC(Oc1ccccc1)CO2 (configuration not stated)	52%
O=C(CC1CC1)N[C@@H]1CN(C(=O)c2ccoc2)C[C@@H]2CCCO[C@@H]21	71.1%
Cc1nc(CN2C[C@@H]3CN(C(=O)c4cccn4C)C[C@@H]3C2=O)cs1	39.8%
CCn1ncc2c1CCCC2NCc1ccc(OC)cc1OC (configuration not stated)	42%
CCc1n[nH]c(C2CN(C(=O)c3ccc(Cl)cn3)CCO2)n1 (configuration not stated)	25.4%
O=C(CC1CC1)N[C@@H]1CN(Cc2nccs2)C[C@@H]2CCCO[C@@H]21	29%
Cc1cc(C)cc(NCCC(=O)NC2CCN(C(=O)C3CC3)CC2)c1	-18.3%
O=C(CN1C=Nc2ccccc2S1(=O)=O)NCCc1cccs1	53.8%
COc1c(C2CCCN2C(=O)c2cc(C)on2)c(C)nn1C (configuration not stated)	14.1%
Cn1cc(C(=O)N2CCCC2c2[nH]ncc2C(N)=O)cn1 (configuration not stated)	7.52%

Compound	INHIBITION
c1cncc(CN2CCn3cc(CN4CCCCC4)nc3C2)c1	35.8%
CC(c1nc(C2CC2)no1)N1CCN(CCN2CCCC2=O)CC1 (configuration not stated)	-65.2%
O=C(c1ccoc1)N1Cc2cnn(CC3CC3)c2C(COCC2CC2)C1 (configuration not stated)	22.6%
CCN(CC)Cc1ccc(C(=O)NC2CCc3cc(Cl)ccc32)o1 (configuration not stated)	50.5%
CCOCc1ncn2c1CN(C(=O)Nc1ccccc1)CC2	-27%
Fc1cccc(F)c1Cn1c(C2CCNCC2)cc2cccnc21	54.9%
COCCN(Cc1noc(-c2ccc(OC)cc2)n1)C1CC1	15.5%
O=C(c1ccco1)N1CCN2C[C@H](OCc3cccnc3)C[C@H]2C1	12.4%
Cn1cnnc1SCc1cc2c(cc1Br)OCO2	49%
Cc1cc(C)n(C2CCN(c3ncnc4c3CCNCC4)C2)n1 (configuration not stated)	42.1%
COc1ccc(CNCc2c(C(C)C)nn(C)c2OC)cn1	27.8%
C[C@@H]1CN(Cc2nc(C(N)=O)no2)CC[C@@]1(O)C1CC1	6.26%
Cc1cc(CN2CCN(c3ccc4nncn4n3)CC2)no1	26.5%
CN(Cc1cccnc1)CC1CC12CCN(c1nncs1)CC2 (configuration not stated)	16.9%
O=C1CC(c2cccnc2)c2c(sc3c2CCCC3)N1 (configuration not stated)	26.9%
CC(=O)N[C@@H]1C[C@H](c2ccc(OCCO)cc2)OC2(CCOCC2)C1	18.3%
c1cc2c(cc1OC[C@@H]1CCCN3CCCC[C@H]13)OCCO2	28.4%
O=C(NCCNc1ccc(C(F)(F)F)cn1)c1ccc(Cl)cc1F	29.4%
CC(=O)N1CC[C@@]2(O)CCCC[C@H]2[C@@H]1c1ccc2c(c1)OCO2	52.1%
Cc1cc(C)n(CC2CN(Cc3cccnc3)CCO2)n1 (configuration not stated)	18.7%
Cn1cc(C(=O)NCc2ccc(N3CCCC3)nc2)ccc1=O	35.9%
O=C(N[C@@H]1c2ccccc2C[C@@H]1O)C1CCN(Cc2ccco2)CC1	48.4%
CC(C)CN1C(=O)C2(CCN(Cc3nccs3)C2)c2ccccc21 (configuration not stated)	81.8%

Compound	INHIBITION
CS(=O)(=O)N[C@@H]1COC[C@@H]2CN(Cc3ccoc3)C[C@@H]21	15.4%
Cn1c(N)c2c(=O)n(C)c(-c3ccc(Cl)cc3Cl)cc2c(C#N)c1=O	66%
CC(C)[C@@H]1CN(C2CCN(Cc3ccccc3)CC2)C[C@H]1NS(C)(=O)=O	64.9%
CC(C)N(CC(=O)Nc1cccc(C#N)c1)C1CC1	54.8%
CCOC(=O)C1CC2(CCOCC2)N2CCC(=O)N12 (configuration not stated)	20.7%
Cc1nc(N)ncc1C(=O)N1CCCC(CCc2ccc(F)cc2)C1 (configuration not stated)	90.3%
Cc1ccccc1-c1noc(-c2ccc(NCC3COCCO3)nc2)n1 (configuration not stated)	32.3%
CC(C)(O)CNC(=O)NCc1nccn1CCc1ccccc1	-4.63%
Cn1cc(CN2CC[C@H]3OCC[C@@H](C(=O)Nc4cnccn4)[C@@H]3C2)cn1	38.5%
O=C(NC1CCCC1)c1cnn2c(-c3ccco3)ccnc12	-16.4%
O=C1CCN(Cc2cnc3c(-c4ccccc4)cnn3c2)CCN1	29.2%
CC(C)CCn1[nH]c(CNc2ccc(Cl)cc2)nc1=O	40%
CN(Cc1cccs1)C1CCC[C@@H]2CN(C(=O)c3cnccn3)C[C@H]12 (some centres not stated)	37.9%
O=S(=O)(N1CCCCCC1)N1CCc2sccc2C1	20.8%
CN(Cc1cc(C(C)(C)C)n[nH]1)Cc1c[nH]nc1-c1ccc(F)cc1	47.6%
Cc1cc(C)c2c(c1)C(CC(=O)O)C(=O)N2 (configuration not stated)	54.8%
Cc1cnn(C2CCCN(C(=O)c3cn4ccccc4n3)C2)c1 (configuration not stated)	22.3%
CCN(CC)C(=O)[C@@H]1C[C@@H](NC(=O)c2cccn2C2CC2)CN1C	20.5%
CC(C)c1nc(CN(C)C2CCCN(c3cccnn3)C2)no1 (configuration not stated)	18.2%
CN(C)CCN(C)C(=O)NC1CCC(Oc2ccccc2C#N)CC1 (configuration not stated)	34%
